The whole screen tested about 310,000 compounds, of which about 14,000 (4.5%) showed an effect of 50% or more. The effect is printed as a negative number. The list comes from a sample in which strong results are over-represented; it also holds similar structures and randomly drawn compounds.
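Also: peak tail current of the secondary pulse compared with the same well before compound.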

human ether-à-go-go-related gene (hERG) potassium channel, sequence (Q12809 whole entry, looked up): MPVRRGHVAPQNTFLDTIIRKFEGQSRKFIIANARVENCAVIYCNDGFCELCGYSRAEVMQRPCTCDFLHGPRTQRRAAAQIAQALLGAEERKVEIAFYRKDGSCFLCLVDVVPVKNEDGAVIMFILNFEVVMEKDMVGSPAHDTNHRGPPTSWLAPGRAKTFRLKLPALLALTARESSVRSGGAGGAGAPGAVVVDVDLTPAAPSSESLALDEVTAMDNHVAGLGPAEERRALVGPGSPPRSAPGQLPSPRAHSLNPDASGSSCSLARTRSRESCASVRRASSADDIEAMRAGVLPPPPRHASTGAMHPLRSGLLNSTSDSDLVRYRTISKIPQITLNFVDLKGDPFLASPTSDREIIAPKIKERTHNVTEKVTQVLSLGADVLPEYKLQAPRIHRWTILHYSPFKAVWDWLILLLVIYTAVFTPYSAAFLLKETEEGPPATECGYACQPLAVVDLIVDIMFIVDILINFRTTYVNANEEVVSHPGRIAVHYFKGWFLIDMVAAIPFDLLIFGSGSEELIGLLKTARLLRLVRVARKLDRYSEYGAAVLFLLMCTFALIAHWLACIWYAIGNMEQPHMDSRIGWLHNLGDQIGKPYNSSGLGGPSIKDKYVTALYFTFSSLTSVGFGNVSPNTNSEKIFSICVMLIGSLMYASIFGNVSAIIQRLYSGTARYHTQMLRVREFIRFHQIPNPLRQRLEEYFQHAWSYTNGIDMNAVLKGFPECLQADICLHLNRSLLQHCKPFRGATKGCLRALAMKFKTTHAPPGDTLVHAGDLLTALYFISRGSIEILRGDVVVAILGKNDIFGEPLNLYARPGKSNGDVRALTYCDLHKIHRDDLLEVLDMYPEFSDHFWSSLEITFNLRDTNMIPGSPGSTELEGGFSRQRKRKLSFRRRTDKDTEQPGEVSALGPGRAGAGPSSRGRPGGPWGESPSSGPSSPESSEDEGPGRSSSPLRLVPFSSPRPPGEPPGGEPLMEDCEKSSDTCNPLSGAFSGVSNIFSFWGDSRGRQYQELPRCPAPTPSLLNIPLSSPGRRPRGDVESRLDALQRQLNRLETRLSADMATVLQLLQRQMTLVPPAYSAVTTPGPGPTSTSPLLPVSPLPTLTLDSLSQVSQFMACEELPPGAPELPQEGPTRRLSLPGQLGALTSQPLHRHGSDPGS

This test concerns the target human ether-à-go-go-related gene (hERG) potassium channel (human, UniProt Q12809). The experiment in a line: primary screen, population patch clamp on CHO cells stably expressing hERG; higher = less effect of the substance.
With `CC1=C(C(=O)Nc2ccccc2)C(c2ccco2)NC(=O)N1` (stereo not shown), the “hERG current change (%, negative = inhibition) at 10uM” value was 14.5%.

As for `O=C(C1CC=CCC1)N1CCC(CO)(Cc2ccc(Cl)cc2)CC1` (stereo not shown), the “hERG current change (%, negative = inhibition) at 10uM” value is recorded as -7.77%.

For the compound `COc1ccc(CNS(=O)(=O)c2c(C)[nH]c(C)c2C(=O)N2CCCC2)cc1`, the “hERG current change (%, negative = inhibition) at 10uM” value is 17.6%.

Turning to `COC(=O)c1cc2occc2n1CC(=O)Nc1ccc(OC)c(OC)c1OC`, the “hERG current change (%, negative = inhibition) at 10uM” value is reported as 0.151%.

On to `COc1ccc(CNCc2ccncc2)c(OC)c1.Cl`, for which the “hERG current change (%, negative = inhibition) at 10uM” value was -0.685%.

`CS(=O)(=O)c1ccc2nc(NC(=O)c3ccc(N4C(=O)CCC4=O)cc3)sc2c1`: the “hERG current change (%, negative = inhibition) at 10uM” value is on record as 6.3%.

As for `O=C1Nc2cc(C(=O)NCC3CCCO3)ccc2S/C1=C/c1ccccc1F` (stereo not shown), the “hERG current change (%, negative = inhibition) at 10uM” value worked out at -4.84%.

With `CCOC(=O)c1cc(-c2ccc(OC)cc2)n(CCC(=O)NC2CCN(Cc3ccccc3)CC2)c1C`, the “hERG current change (%, negative = inhibition) at 10uM” value is -65.7%.

As for `O=C(C1=C[C@H](c2coc3ccccc3c2=O)C[C@H](OCc2ccc(CO)cc2)O1)N1CCOCC1`, the “hERG current change (%, negative = inhibition) at 10uM” value came out at -49.7%.

`O=C(CCl)NN1C(=O)NC(c2ccccc2)(c2ccccc2)C1=O`: the “hERG current change (%, negative = inhibition) at 10uM” value is 11.2%.

With `O=C(Nc1cccc(Cl)c1N1CCCC1)c1ccco1`, the “hERG current change (%, negative = inhibition) at 10uM” value was 6.11%.

As to `Clc1ccccc1-c1nnc2sc(-c3cccs3)nn12`, the “hERG current change (%, negative = inhibition) at 10uM” value is -4.57%.

Take `O=C(CSc1nc(=O)n(CCCN2CCOCC2)c2c1CCCC2)Nc1ccc(Cl)cc1`: the “hERG current change (%, negative = inhibition) at 10uM” value is on record as -77.7%.

With `O=C(Cn1nc(-c2ccc(N3CCOCC3)c([N+](=O)[O-])c2)c2ccccc2c1=O)N1CCCCC1`, the “hERG current change (%, negative = inhibition) at 10uM” value is -68.2%.

For the compound `O=c1[nH]c(=S)n(-c2ccccc2)c(O)c1/C=N/N1CCOCC1`, the “hERG current change (%, negative = inhibition) at 10uM” value is -2.11%.

For the compound `COCCCNC(=O)C1CCN(c2ccc(N3CCOCC3)nn2)CC1`, the “hERG current change (%, negative = inhibition) at 10uM” value was 10.1%.

As to `CCc1noc(C)c1C(=O)Nc1cc(C(F)(F)F)ccc1-n1cncn1`, the “hERG current change (%, negative = inhibition) at 10uM” value is reported as -21.3%.

`CCN1C(=O)/C(=C/c2ccc3c(c2)CCN3CCCCl)C(=O)NC1=S`: the “hERG current change (%, negative = inhibition) at 10uM” value came to -3.76%.

Regarding `CC1C(=O)CCN(C(C)C)C1C.Cl` (stereo not shown), the “hERG current change (%, negative = inhibition) at 10uM” value is given as 8.54%.

With `COc1ccc2c(c1)c1c3n2CCN(C)C3=NCC1.Cl`, the “hERG current change (%, negative = inhibition) at 10uM” value was -67.7%.

Take `Cl.Clc1ccccc1CSC1=NCCCN1`: the “hERG current change (%, negative = inhibition) at 10uM” value was 0.0434%.

In the case of `C=CCOc1cccc(C2NC(=O)c3ccccc3O2)c1` (stereo not shown), the “hERG current change (%, negative = inhibition) at 10uM” value is listed as 21.4%.

Regarding `CCOC(=O)C1(CCOc2ccccc2)CCN(Cc2cc(OC)cc(OC)c2)CC1`, the “hERG current change (%, negative = inhibition) at 10uM” value is given as -79.8%.

Take `COc1ccc(Br)cc1C(=O)Nc1ccccc1N1CCN(C(=O)c2ccccc2)CC1`: the “hERG current change (%, negative = inhibition) at 10uM” value was -52.4%.

For the compound `Cc1ccc(C(O)(c2ccc(C)c(C)c2)C2CN3CCC2CC3)cc1C.Cl` (stereo not shown), the “hERG current change (%, negative = inhibition) at 10uM” value is -67.6%.
